Data published in PMC5540273 (PLoS ONE, 2017).

How the values were obtained:
Conditions in all cases: concentration: 1 μM, replicates: in singlicate; n = 1
IRAK1 = tested on: IRAK1
IRAK3 = tested on: IRAK3
IRAK4 = tested on: IRAK4
ITK = tested on: ITK
[1] = tested on: JAK1(JH1domain-catalytic)
[2] = tested on: JAK1(JH2domain-pseudokinase)
[3] = tested on: JAK2(JH1domain-catalytic)
[4] = tested on: JAK3(JH1domain-catalytic)
JNK1 = tested on: T1, JNK1
T1 construct: gene MAPK8

JNK2 = tested on: T2, JNK2
T2 construct: gene MAPK9
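Further: KINOMEscan kinase panel screen.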

Row | SMILES | %Inh (IRAK1) | %Inh (IRAK3) | %Inh (IRAK4) | %Inh (ITK) | %Inh [1] | %Inh [2] | %Inh [3] | %Inh [4] | %Inh (JNK1) | %Inh (JNK2)
1 | O=C1NC(=O)C(c2ccc(Cl)cc2)=C1Nc1ccc(O)cc1 [SB-340867] | 0% | 0% | 0% | 0% | 0% | 0% | 14% | 0% | 3% | 0%
2 | Cc1c(Cn2c3ccccc3n3c(=O)cc(N4CCOCC4)nc23)cccc1C(F)(F)F [GSK2306394] | 0% | 14% | 11% | 11% | 13% | 0% | 35% | 0% | 21% | 5%
3 | Cc1cccc2c(-c3ccncn3)c(-c3ccc(F)cc3)nn12 [GW515532] | 0% | 8% | 3% | 7% | 5% | 6% | 36% | 0% | 33% | 74%
4 | COc1ccc(CSc2nnc(-c3ccc4ncsc4c3)o2)cc1C(F)(F)F | 0% | 0% | 9% | 0% | 25% | 0% | 0% | 0% | 0% | 0%
5 | Cc1ccccc1-c1cc(-c2c[nH]nc2-c2ccccn2)ccn1 [GW680061] | 28% | 2% | 4% | 12% | 4% | 0% | 12% | 0% | 38% | 30%
6 | O=C(Nc1n[nH]c2nc(-c3cccs3)c(Br)cc12)C1CC1 [SB-735297] | 0% | 0% | 0% | 0% | 13% | 21% | 20% | 0% | 40% | 15%
7 | Cc1ccc(NC(=O)c2ccc(Cl)cc2)cc1-c1ccc(C(=O)Nc2ccncc2)cc1 [GSK1398467] | 30% | 3% | 14% | 8% | 0% | 0% | 0% | 0% | 19% | 15%
8 | Cc1ccc(NC(=O)Nc2ccccc2F)cc1-c1ccc(C(=O)Nc2ccncc2)cc1 [GSK1398477] | 0% | 31% | 1% | 19% | 12% | 0% | 12% | 0% | 28% | 27%
9 | CC(=O)c1cccc(NC(=O)NC2CCN(c3ccnc(Nc4ccc(F)cc4)n3)C2)c1 (centres unmarked) [GSK1379710] | 27% | 11% | 7% | 8% | 21% | 9% | 25% | 0% | 16% | 13%
10 | Cn1cnc2c(N)ncnc21 [SKF-97623] | 0% | 0% | 0% | 7% | 19% | 0% | 0% | 6% | 1% | 0%
11 | Cc1cnc(N)c(/C=C/c2cncc(C(=O)NCCc3ccc(Cl)cc3Cl)c2)c1.Cl [GSK190937] | 16% | 0% | 0% | 0% | 0% | 0% | 0% | 0% | 0% | 18%
12 | COc1cccc(NC(=O)Nc2ccc(C)c(-c3ccc(C(=O)Nc4ccncc4)cc3)c2)c1 [GSK1398474] | 0% | 7% | 1% | 11% | 20% | 0% | 0% | 0% | 8% | 39%
13 | Nc1ncnc2occ(-c3ccc4c(c3)CCN4C(=O)Cc3cc(F)ccc3F)c12 [GSK2645446] | 0% | 0% | 0% | 0% | 0% | 0% | 0% | 0% | 0% | 0%
14 | CCc1ccc(-c2ccc3c(c2)-c2n[nH]cc2S(=O)(=O)N3C)cc1 | 0% | 0% | 0% | 0% | 18% | 14% | 3% | 0% | 1% | 0%
15 | COc1cccc(CNC(=O)NC2CCN(c3ccnc(Nc4ccc(F)cc4)n3)C2)c1 (centres unmarked) [GSK1379723] | 23% | 5% | 17% | 9% | 5% | 0% | 6% | 0% | 32% | 3%
16 | COc1cc2ncnc(Nc3cccc(Br)c3)c2cc1OC.Cl [GI230329] | 36% | 21% | 1% | 0% | 3% | 0% | 6% | 0% | 18% | 56%
17 | CC(=O)c1c(C)c2cnc(Nc3ccc(N4CCNCC4)cn3)nc2n(C2CCCC2)c1=O | 0% | 0% | 0% | 0% | 0% | 11% | 0% | 0% | 11% | 0%
